This is an account of results in PubChem BioAssay (NCI).

The structures appear in SMILES notation. About 83,000 compounds went through this panel and 20% of them were active in at least one assay; those are over-represented in the sample as a whole.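 Step 1: grow cells in 96-well plates. Step 2: add test compound at a single concentration. Step 3: incubate 48 h. Step 4: record percent growth.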 A number with no mark means an inactive call. Calls of active or inactive are those of the source. How the source made its calls: active means growth percent below 10; inactive means the rest.

Test systems include HOP-92 NSCLC; RXF 393 renal; SK-MEL-5 melanoma; SK-MEL-28 melanoma; EKVX NSCLC; CCRF-CEM leukemia; OVCAR-4 ovarian; IGROV1 ovarian; T-47D breast; MDA-MB-435 melanoma; SW-620 colon; MCF7 breast; HCT-116 colon; KM12 colon; OVCAR-8 ovarian; HCC-2998 colon; A549/ATCC NSCLC; CAKI-1 renal.
What all share (assay): NCI-60 one-dose screen, 48 h (100 = growth as untreated, 0 = no growth, -100 = all killed)
What all share (conditions): 10 µM

For the compound `COc1ccccc1-n1cc(C#N)c(N)c1C(=O)c1ccc(Cl)cc1Cl`, the growth with HOP-92 NSCLC was 44.2%; with RXF 393 renal, -8.31% (active); in the assay on SK-MEL-5 melanoma it was 17.3%; with SK-MEL-28 melanoma, 57.5%; in the assay on EKVX NSCLC, 29.6%; in the assay with CCRF-CEM leukemia it was 7.78% (active). Moreover, the growth in the assay on OVCAR-4 ovarian was 61%; in the assay with IGROV1 ovarian, 38%; in the assay with T-47D breast it was 28.5%; in the assay on MDA-MB-435 melanoma, -38.3% (active); in the assay with SW-620 colon, 25%; with MCF7 breast, 16.4%. For the same compound, the growth is 36.6% in the assay on HCT-116 colon and 22.9% in the assay on KM12 colon.

`C#CCOc1cc(N(CC)CC)ccc1C(C(=O)NC(C)(C)C)N(C(=O)C1CCc2cc(F)ccc2O1)c1ccc(F)cc1F` (stereo not given): the growth was 30.5% with HOP-92 NSCLC; 64.6% with RXF 393 renal; 11.2% in the assay on SK-MEL-5 melanoma; 39.7% in the assay with CCRF-CEM leukemia; 43.9% in the assay on OVCAR-8 ovarian; 43.7% in the assay on OVCAR-4 ovarian. Also, the growth was 60.3% with IGROV1 ovarian; 37.4% in the assay with T-47D breast; 40.6% with MDA-MB-435 melanoma; 53.7% with SW-620 colon; 17.5% in the assay with MCF7 breast; 24.7% with HCT-116 colon. The growth with HCC-2998 colon is 78.1%; in the assay with KM12 colon, 25%.

In the case of `COc1ccc(Cc2nn(CC(=O)N/N=C/c3ccc(Br)cc3)c(=O)c3c(C)noc23)cc1`, the growth is -15% (active) in the assay on HOP-92 NSCLC; -33.7% (active) with RXF 393 renal; 85.7% in the assay on SK-MEL-5 melanoma; 70.2% in the assay on SK-MEL-28 melanoma; 40.5% in the assay on CCRF-CEM leukemia; -44% (active) in the assay with OVCAR-4 ovarian. The growth in the assay with T-47D breast was -1.9% (active); in the assay on MDA-MB-435 melanoma it was 54.1%; with SW-620 colon, 48.8%; in the assay with MCF7 breast, 40.4%; in the assay with HCT-116 colon, 0.469% (active); in the assay with KM12 colon, 60.7%.

Regarding `CCOC(=O)c1ccc(NC(=O)CSC(CC(=O)c2sc(Nc3ccccn3)nc2C)c2ccccc2F)cc1` (stereo not given), the growth in the assay with HOP-92 NSCLC is -14.5% (active); in the assay on A549/ATCC NSCLC, 1.12% (active); in the assay on RXF 393 renal it was -12.1% (active); in the assay on SK-MEL-5 melanoma, 7.25% (active); in the assay on CCRF-CEM leukemia, 3.92% (active); in the assay on OVCAR-8 ovarian, -0.285% (active). The growth in the assay on OVCAR-4 ovarian was 41.1%; with IGROV1 ovarian it was 14%; with T-47D breast it was 13.1%; with MDA-MB-435 melanoma, -10.7% (active); with SW-620 colon, 0.242% (active); in the assay with MCF7 breast, -17.3% (active). The growth in the assay on HCT-116 colon was 1.05% (active); in the assay on KM12 colon it was -50.8% (active).

As to `CCOc1ccc(/C=N/NC(=O)Cn2nc(Cc3ccc(OC)cc3)c3onc(C)c3c2=O)cc1`, the growth was -25.7% (active) in the assay with HOP-92 NSCLC; 0.727% (active) in the assay with A549/ATCC NSCLC; -65.6% (active) with RXF 393 renal; 89.2% in the assay on SK-MEL-5 melanoma; 33.8% in the assay with EKVX NSCLC; 5.68% (active) with CAKI-1 renal. The growth with CCRF-CEM leukemia is 17.9%; in the assay on OVCAR-4 ovarian it was 10.1%; in the assay on T-47D breast it was 16.3%; in the assay with MDA-MB-435 melanoma, 50.5%; with SW-620 colon, 23%; in the assay with MCF7 breast, 27.9%. In addition, the growth in the assay with HCT-116 colon was -23.3% (active); with KM12 colon, 47.9%.

With `C#C[C@]1(O)CC[C@H]2[C@@H]3CC=C4c5sc(Nc6ccc(C(F)(F)F)cn6)nc5CC[C@]4(C)[C@H]3CC[C@@]21C`, the growth in the assay on HOP-92 NSCLC was -7.64% (active); in the assay with A549/ATCC NSCLC it was 7.15% (active); with RXF 393 renal, -37.9% (active); in the assay on SK-MEL-5 melanoma, -97.1% (active); in the assay on SK-MEL-28 melanoma, -16.5% (active); in the assay with CCRF-CEM leukemia, 6.72% (active). Besides, the growth was 20% with OVCAR-4 ovarian; 8.97% (active) in the assay with T-47D breast; 1.17% (active) in the assay with MDA-MB-435 melanoma; -32.8% (active) in the assay on SW-620 colon; -28.7% (active) in the assay with MCF7 breast; -66.9% (active) in the assay with HCT-116 colon. In the assay on KM12 colon, the growth is -16.5% (active).

For `Cc1ccc(S(=O)(=O)N2CCN(S(=O)(=O)c3oc(-c4ccccc4)nc3C#N)CC2)cc1`, the growth is 93% in the assay with HOP-92 NSCLC; 74.7% in the assay on A549/ATCC NSCLC; 87.6% in the assay on RXF 393 renal; 63.7% in the assay on SK-MEL-5 melanoma; 69.8% in the assay with CAKI-1 renal; 75.7% with CCRF-CEM leukemia. Also, the growth in the assay with OVCAR-4 ovarian was 71.8%; in the assay on IGROV1 ovarian, 80.5%; in the assay on T-47D breast, 60.8%; in the assay with MDA-MB-435 melanoma it was 77.6%; in the assay with SW-620 colon, 90%; in the assay with MCF7 breast it was 47.6%. The growth is 84.6% with HCT-116 colon, 106% in the assay on HCC-2998 colon and 82.5% in the assay with KM12 colon.

On to `Fc1ccc(/C=C/c2nc3ccccc3n3c(-c4ccc(Cl)cc4)nnc23)cc1`, for which the growth is 67.6% with HOP-92 NSCLC; 58.8% in the assay with RXF 393 renal; 76.5% in the assay with SK-MEL-5 melanoma; 74.6% in the assay with EKVX NSCLC; 0.524% (active) with CCRF-CEM leukemia; 72.6% in the assay with OVCAR-8 ovarian. The growth in the assay on OVCAR-4 ovarian was 69%; in the assay with T-47D breast, 60.9%; with MDA-MB-435 melanoma it was 78.4%; in the assay with SW-620 colon, 44.3%; with MCF7 breast, 12.9%; in the assay on HCT-116 colon, 41.8%. Further, in the assay with KM12 colon, the growth is 80.2%.

Consider `O=[N+]([O-])c1cccc(-c2nnc3c(/C=C/c4ccccc4O)nc4ccccc4n23)c1`, for which the growth with HOP-92 NSCLC was 51.2%; in the assay with A549/ATCC NSCLC it was 57.8%; in the assay with RXF 393 renal it was 52.6%; in the assay with SK-MEL-5 melanoma, 19.6%; in the assay on SK-MEL-28 melanoma it was 38.2%; in the assay on CCRF-CEM leukemia it was 47.5%. Besides, the growth with OVCAR-8 ovarian was 58.1%; in the assay with OVCAR-4 ovarian, 68.4%; with T-47D breast, 26.3%; with MDA-MB-435 melanoma, 40.7%; with SW-620 colon, 41.7%; in the assay with MCF7 breast, 22.1%. For the same compound, the growth is 56.4% with HCT-116 colon and 37.5% in the assay on KM12 colon.

For `Nc1nnc(-c2c[nH]c3ncc(Br)cc23)c(-c2c[nH]c3ccc(Br)cc23)n1`, the growth is 28.4% with HOP-92 NSCLC; 48.7% in the assay on A549/ATCC NSCLC; -14.7% (active) with RXF 393 renal; 9.81% (active) in the assay with SK-MEL-5 melanoma; 5.14% (active) in the assay with CCRF-CEM leukemia; 34% in the assay on OVCAR-8 ovarian. Further, the growth is 47.7% in the assay on OVCAR-4 ovarian; 37.4% in the assay on T-47D breast; 22.4% in the assay with MDA-MB-435 melanoma; 20.2% in the assay on SW-620 colon; 15.7% in the assay with MCF7 breast; 22.1% in the assay on HCT-116 colon. Also, in the assay on KM12 colon, the growth was 37.5%.

Regarding `O=C(c1ccccc1)c1ccc2nc(-c3ccccc3Br)[nH]c2c1`, the growth in the assay on HOP-92 NSCLC is -90.6% (active); in the assay with A549/ATCC NSCLC it was -57.9% (active); with RXF 393 renal it was -90.4% (active); in the assay on SK-MEL-5 melanoma, -97.6% (active); with CAKI-1 renal it was -92.8% (active); in the assay with CCRF-CEM leukemia it was -9.65% (active). Also, the growth with OVCAR-4 ovarian was -54.8% (active); with T-47D breast, -59.3% (active); in the assay with MDA-MB-435 melanoma, -21% (active); with SW-620 colon it was -17.9% (active); in the assay on MCF7 breast, -6.39% (active); with HCT-116 colon, -38.8% (active). The results for the growth in the assay on HCC-2998 colon and in the assay on KM12 colon were -96.3% (active) and -44.2% (active), respectively.
